Screens as filed in PubChem BioAssay.
RORg inh = qHTS for inhibitors of ROR gamma transcriptional activity | AID 2551, 2010 | Nuclear receptor ROR-gamma (Mus musculus), P51450 | actives 5.4% (n = 310,000) | Potency, µM (highest dose often 53.6 µM), for the others: top-dose activity change, negative = inhibition, most hits filed as inhibitors | Drosophila S2 Gal4-RORgamma UAS-luciferase reporter, 20 h; also: potency is read from the fitted curve at half-maximal effect; % is scaled to controls: 0 for no effect and ±100 for the full control effect; nearly all actives have a fitted effect of over 60% in size
Target sequence (P51450 whole entry, looked up, the tested form may be a part): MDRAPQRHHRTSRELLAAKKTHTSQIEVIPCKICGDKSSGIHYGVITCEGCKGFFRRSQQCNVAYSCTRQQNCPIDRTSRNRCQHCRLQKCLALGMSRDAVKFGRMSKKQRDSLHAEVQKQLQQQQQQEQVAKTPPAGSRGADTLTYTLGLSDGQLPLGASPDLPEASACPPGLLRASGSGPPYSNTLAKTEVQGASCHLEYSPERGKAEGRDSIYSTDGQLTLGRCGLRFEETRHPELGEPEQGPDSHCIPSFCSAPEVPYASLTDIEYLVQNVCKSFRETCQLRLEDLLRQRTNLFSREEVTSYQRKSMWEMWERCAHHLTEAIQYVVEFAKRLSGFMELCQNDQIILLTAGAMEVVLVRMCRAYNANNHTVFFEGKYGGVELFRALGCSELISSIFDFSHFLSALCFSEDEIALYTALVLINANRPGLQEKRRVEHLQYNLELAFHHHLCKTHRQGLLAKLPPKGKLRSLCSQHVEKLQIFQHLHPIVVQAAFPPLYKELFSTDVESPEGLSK
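Drosophila S2 cells stably expressing Gal4-DBD/mouse RORγ fusion under metallothionein promoter plus UAS-luciferase; compound 1 h, then 700 uM CuSO4 induction for 20 h at ambient temperature; inhibition read as reduced luminescence.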
BCR signal inh = qHTS Assay to Find Inhibitors of Chronic Active B-Cell Receptor Signaling. ABC-DLBCL IkBa-CBG/CBR reporter, luminescence ratio, 4 h. Potency, µM (doses to about 46.1 µM), for the others: at the highest dose activity change, negative = inhibition, usual class: inhibitors. actives 0.05% (n = 340,000); active = well fitted inhibition curve with a large enough effect in the signal ratio, with a control signal flat, not every such curve was filed as active; inconclusive = small, poorly fitted or top-dose-only effect, or effect the other way, or a change in a side signal; the % refers to the signal ratio;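 also: potency is read from the fitted curve at half-maximal effect; plate controls were basal doxycycline-induced cells for no effect and cells given 10 µM MG132 for full effect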
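Concentration-response series (up to 46 uM) were applied to TMD8 dual-reporter cells for 4 h at 37C with doxycycline. Green/red ratio, after filter-overlap correction, defined %Activity; red signal alone was normalised to basal cells and zero luminescence.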
Gal4-VP16 FLuc = VP16 counterscreen qHTS for inhibitors of ROR gamma transcriptional activity; Drosophila S2 Gal4-VP16 UAS-luciferase, luminescence, 20 h; actives 3.5% (n = 310,000); Potency, µM (doses to about 53.6 µM), without a hit: at the highest dose activity, negative = inhibition, usual class: inhibitors; AID 2546, 2010;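 also: Gal4-VP16 expression switched on by copper sulfate through the metallothionein promoter; potency is read from the fitted curve at half-maximal effect; % is scaled to controls: 0 for no effect and ±100 for the full control effect; nearly all actives have a fitted effect of over 50% in size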
SW480 rerep = A quantitative high throughput screen for small molecules that induce DNA re-replication in SW480 colon adenocarcinoma cells; Potency, µM (doses to about 46.1 µM), without a hit: at the top dose re-replication activation, hits mostly activators; actives 1.8% (n = 340,000); SW480 DNA re-replication, Hoechst DNA content imaging, 48 h; also: potency is read from the fitted curve at half-maximal effect; % of control where 0% means no effect; nearly all actives have a fitted effect of over 55% in size
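Hoechst fluorescence of nuclei (405 nm excitation, 500-530 nm emission) measured by plate-scanning imager after 48 hr compound exposure at 37 C; re-replication scored as increased number of nuclei with elevated intensity.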
MCF10A rerep = A quantitative high throughput screen for small molecules that induce DNA re-replication in MCF 10a normal breast cells | actives 2.9% (n = 350,000) | Potency, µM (doses to about 46.1 µM), inactives show at the top dose activity, positive = re-replication, actives largely listed as activators | MCF 10A DNA re-replication, Hoechst nuclear intensity, 48 h; also: potency is read from the fitted curve at half-maximal effect; % of control where 0% means no effect; nearly all actives have a fitted effect of over 50% in size
Giardia killer = Small Molecules that selectively kill Giardia lamblia: qHTS. Giardia lamblia trophozoite viability. activity change, % at 7.66 µM, hits read low. actives 0.15% (n = 340,000); in the data active = activity change below about -80%; inconclusive = between about -30% and that limit;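 also: parasites exposed to compound for two days anaerobically before the ATP read; % is scaled to controls: 0 for no effect and ±100 for the full control effect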
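Giardia trophozoites, 100 cells per well, were exposed to compounds for 48 hrs at 37 deg C under anaerobic conditions; viability was then read as ATP content by bioluminescence after 15-30 min at room temperature.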
* marks the source's active call; other numbers are inactive results; ? = inconclusive; · = no result given; [ ] = remark or other dose. Only some compounds are listed: those with a hit (about 8.3% of all), similar ones and a draw of the others. Unless noted, calls follow the shape of the dose curve; as a rule, active = well fitted curve in the direction sought with a large enough effect; inconclusive = small, poorly fitted or top-dose-only effect, or another doubt; inactive = no such curve, though single readings can be large; an effect the other way counts as inactive or inconclusive.

SMILES	RORg inh	BCR signal inh	Gal4-VP16 FLuc	SW480 rerep	MCF10A rerep	Giardia killer
COc1cc(/C=N/Nc2nc(N3CCCC3)nc(N3CCCC3)n2)ccc1O	-40.0%	?	7.7%	-3.2%	?	12.5
COCCCNC(=O)c1cc(C)nn1-c1ccccc1	4.2%	-0.2%	1.5%	8.6%	0.6%	-1.1
O=C(NN1C(=O)c2ccccc2NC1c1ccc([N+](=O)[O-])o1)c1ccc(Br)cc1 (centres undefined)	35.2%	?	5.7%	?	9.2µM*	?
CN(C)CCN=Cc1c(O)n(Cc2ccccc2)c(=O)c2ccccc12	12.6µM*	1.7%	?	13.8%	-0.6%	-9.0
COc1ccc(/C=N/Nc2nc(Nc3ccccc3)nc(N3CCCCC3)n2)c(OC)c1	3.16µM*	0.9%	11.2µM*	2.3%	-6.9%	-11.1
Cc1ccccc1-c1ccc(/C=C2/SC(N3CCOCC3)=NC2=O)o1	12.5%	-7.7%	-7.6%	?	16.4µM*	-0.5
CCOC(=O)CC(=O)CSc1nc(CC)c(C)cc1C#N	-7.6%	9.1%	-0.4%	23.1µM*	0.0%	22.3
Fc1ccc(N2C(=S)SC(=Nc3ccccc3)C2=Nc2ccccc2)cc1	·	·	·	-1.9%	6.1%	-4.1
CCn1c(=O)c(C(=O)NNC(=O)c2ccc(Cl)cc2Cl)c(O)c2ccccc21	10µM*	-6.1%	?	?	?	0.3
CC(C)(C)C(=O)Cn1ncc(N2CCOCC2)c(Br)c1=O	1.8%	0.5%	4.4%	1.0%	-17.8%	-1.9
CCOC(=O)C1=C(COC(=O)CCC(=O)c2ccc(C)cc2)NC(=O)NC1C (centres undefined)	·	0.9%	·	-1.7%	6.1%	2.5
COC(=O)C1=C(C)Nc2nnnn2C1c1cccnc1 (centres undefined)	-26.5%	?	?	1.2%	6.6%	-6.4
COc1ccc2oc(C(=O)OCC(=O)N(CCC#N)c3ccccc3)c(C)c2c1	-12.4%	13.2%	-1.9%	0.9%	14.5%	15.8
COc1ccc(CCNC(=O)COC(=O)Cn2cnc3ccccc3c2=O)cc1	10.0%	4.6%	-2.3%	-10.0%	8.3%	8.1
COc1ccc(NC(=O)c2cc(S(=O)(=O)N3CCOCC3)cs2)cc1	-7.6%	-2.9%	-4.6%	-21.6%	-12.8%	3.5
Cc1ccc(NC(=S)NCC2CCCO2)c(OC(F)F)c1 (centres undefined)	11.2µM*	5.1%	?	-10.2%	-2.6%	-12.9
CCOC(=O)C1=C(C)N(C[C@@H]2CC[C@@H](Cc3ccc(-c4ccccc4)cc3)O2)C(=O)NC1c1cccc([N+](=O)[O-])c1 (some centres undefined)	·	3.2%	·	?	-38.0%	-14.7
O=C(N=NC(=O)c1ccc2c(O)n(CC3CCCO3)c(O)c2c1)c1cccnc1 (centres undefined)	16.6%	0.8%	-3.3%	-4.6%	-1.4%	2.5
CS(=O)(=O)N(CCCC(=O)N1CCCCCC1)c1cccc(Cl)c1	20.5%	2.6%	-1.9%	-2.5%	-3.1%	-9.2
CCc1ccc(/C=C\C(=O)N2CCc3ccccc3C2)cc1	10µM*	2.5%	?	4.7%	5.7%	8.3
CCCCn1c(N)c(N(CCOC)C(=O)c2ccc3c(c2)C(=O)N(c2cc(C)ccc2C)C3=O)c(=O)[nH]c1=O	-26.7%	-2.5%	0.8%	0.0%	9.3%	5.2
CCOc1ccccc1NC(=O)CSc1nc2c(c(=O)n(C)c(=O)n2C)n1C	-6.7%	4.6%	8.1%	-1.3%	-1.3%	1.8
COc1ccc(N2C(=O)[C@H]3CCC=C[C@H]3[C@@H]2c2ccccc2Br)cc1	17.8µM*	-11.0%	31.6µM*	-6.1%[9.22 µM]	?	2.6
CCN(CC)C(=S)Nc1ccc(Cl)c(Cl)c1	17.8µM*	?	?	-31.5%	23.7%	-17.3
CCN1C(=O)CC(c2ccccc2)N(C2CCCC2)c2nc(Nc3ccc(C(=O)NC4CCN(C)CC4)cc3OC)ncc21 (centres undefined)	·	?	·	11.7%	?	1.3
SMILES	RORg inh	BCR signal inh	Gal4-VP16 FLuc	SW480 rerep	MCF10A rerep	Giardia killer
Cc1cc(CC(C)C)n(-c2nc3ccccc3c(=O)n2OCC(=O)N(C)C)n1	2.24µM*	-8.1%	6.31µM*	-3.3%	2.9%	-6.5
CCCCNc1c(-c2ccc(OC)c(Sc3ccc(OC)cc3)c2)nc2cnccn12	·	-12.7%	·	?	?	-7.7
CSCCC(=O)N1CCN(CC(=O)N2CCCC2)CC1	2.82µM*	-3.6%	-13.5%	-5.7%	0.2%	?
CC(=O)N1CCN(CC(=O)Nc2ccccc2C(=O)Nc2ccccc2)CC1	·	?	·	-23.9%	29.7%	-10.3
Cc1ccc(NC(=S)NNC(C)(C)C)cc1	?	?	0.251µM*	?	-1.2%	8.1
Fc1cccc(NC(=S)NNc2c3ccccc3nc3ccccc23)c1	10.3%	?	-12.0%	-10.5%	-1.2%	7.6
O=C(Nc1cc2c(cc1Br)OCCCO2)c1ccccc1	1.5%	3.7%	-7.8%	-72.5%	-26.3%	3.0
O=C1C=C(c2ccc(F)c(Cl)c2)C[C@@H](c2ccc(F)cc2)C1	·	14.1%	·	-0.3%	17.7%	-2.5
CC(C)(C)OC(=O)N1CCN(C(=O)c2[nH]cnc2C(=O)N[C@@H](Cc2ccccc2)C(=O)OCc2ccccc2)CC1	11.2µM*	?	?	-2.3%	?	30.2
COCCCN(CC(=O)Nc1ccc(N2CCOCC2)cc1)S(=O)(=O)c1ccc(Cl)cc1	-5.9%	-17.4%	1.4%	-2.7%	2.0%	-26.1
O=C1NC(=O)/C(=C/c2cccc([N+](=O)[O-])c2)N1	5.6%	0.1%	-1.5%	2.8%	3.1%	-11.4
CCC(CO)Oc1cc(NCc2ccc(F)cc2)c2ncn(C(C)C)c2c1 (centres undefined)	·	3.0%	·	?	23.1µM*	2.5
COc1ncc(C2=CC(=O)CC(C)(C)C2)cn1	·	-0.3%	·	18.1%[9.22 µM]	13.1%	23.2
COc1cccc2sc(N(CCCN(C)C)C(=O)c3ccc(S(=O)(=O)N4CCc5ccccc5C4)cc3)nc12	-89.5%	?	28.2µM*	?	?	15.8
Cc1ccccc1C(=O)NC(=S)Nc1ccccc1C(F)(F)F	0.794µM*	?	?	8.8%	-0.7%	-0.7
Cc1cccc(C(=O)NCCC(=O)N2CCc3ccccc3C2)c1	·	3.9%	·	5.5%	8.1%	3.3
COc1cc2c(cc1OC)C(COc1ccccc1OC)N(C(=O)CC(C)C)CC2 (centres undefined)	·	-9.6%	·	·	·	·
Nc1cc2sc(-c3ccc(C(=O)O)cc3)nc2cc1Cl	10µM*	?	11.2µM*	18.1%	?	?
CN1/C(=C/C(=S)NC(=O)C2(C)CC2(Cl)Cl)C(C)(C)c2ccccc21 (centres undefined)	4.47µM*	?	?	13.4%	8.7%	31.1
